Reference: PubChem BioAssay AID504884 (Broad Institute, 2011)
Screen size: about 360,000 compounds; about 230 (0.064%) were called active. This is one part of a sample in which actives are shown more often than they occur. Values without a mark were called inactive. Rule as the data show it: active = activity above about 50% (passing the limit was not always enough); inconclusive = no clear call, values can overlap the other calls.

The molecules below were run on DNA topoisomerase I (Yersinia pestis CO92) (assay: Yersinia pestis topoisomerase I inhibitors, primary screen, biochemical, cleavage product accumulation, plate reader, single point (AID 504884)). Settings: Y. pestis Topo-I cleavage product accumulation, at 10 µM, active compounds read high.

Row | Compound | activity
1 | CCc1ccc(OCC(O)CN2CCN(CCO)CC2)cc1 (stereo not drawn) | 5.47%
2 | O=C(C[n+]1cc(-c2ccc(Cl)c(Cl)c2)n2c1CCC2)c1cccs1 | 5.58%
3 | COc1ccc(/C(=N\O)c2nccc3cc(OC)c(OC)cc23)cc1OC | 6.19%
4 | Cc1ccccc1-c1nc(CS(=O)(=O)CC(=O)N2CCc3ccccc3C2)c(C)o1 | 32.1%
5 | NC(Cc1ccc(F)cc1)c1csc(Nc2nncc3ccccc23)n1 (stereo not drawn) | -11.6%
6 | CC1CC(C)CN(c2ccc(S(=O)(=O)N3CCOCC3)cc2)C1 (stereo not drawn) | 31.2%
7 | Cc1ccc(S(=O)(=O)N2CCC(C(=O)NCCC3=CCCCC3)CC2)cc1C | 51.1% (active)
8 | CN1CCN(S(=O)(=O)c2cccc(C(=O)Nc3sccc3C#N)c2)CC1 | -7.33%
9 | CC1(c2ccc3ccccc3c2)NC(=O)NC1=O (stereo not drawn) | 0.131%
10 | Cc1ccc(S(=O)(=O)NCC(=O)N2CCOCCOCCOCCOCC2)cc1 | 5.8%
11 | CC(C)[C@H](NC(=O)OCc1ccccc1)C(=O)OCc1ccccc1 | 58.9% (active)
12 | COc1ccc(N2CC(C)Cn3c2nc2c3c(=O)n(Cc3ccccc3F)c(=O)n2C)c(OC)c1 (stereo not drawn) | 14.8%
13 | CN(C)C(=O)N=NC(=O)N(C)C | -8.5%
14 | COc1ccc(CN2CCC(n3nccc3NC(=O)CCCc3ccccc3)CC2)cc1C | 18.3%
15 | CCCCCn1c(SCCC(C)C)nc2c1c(=O)[nH]c(=O)n2C | 112% (active)
16 | CCC1CCCCN1C(=O)CSc1nc2c(c(=O)n1C)SC(C)C2 (stereo not drawn) | 16.8%
17 | Fc1ccc(Br)cc1/C=N/n1cnnc1 | 1.69%
18 | O=C(Nc1ccc(S(=O)(=O)N2CCCCC2)cc1)C1CC(=O)N(c2ccc(F)cc2)C1 (stereo not drawn) | 12.1%
19 | O=C(CN1C(=O)COc2ccc(Cl)cc21)N1CCOCC1 | 2.5%
20 | O=[N+]([O-])c1ccc(S(=O)(=O)Nc2cccc(-c3ccc(N4CCCC4)nn3)c2)cc1 | 21.6%

Row | Compound | activity
21 | FC(F)(F)C1CCCN(c2nsc3ccccc23)C1 (stereo not drawn) | 4.11%
22 | C=C1c2cccc(OC)c2O[C@H](C(=O)OCC)[C@@H]1CCCCCC | 39%
23 | CC(=O)Nc1ccc(Nc2ncnc3c2nnn3Cc2ccccc2Cl)cc1 | 2.24%
24 | c1cc2c(cc1C1OCC3C(c4ccc5c(c4)OCO5)OCC13)OCO2 (stereo not drawn) | 21.1%
25 | CCc1cc(-c2n[nH]c(=S)n2CC(C)C)cs1 | 7.56%
26 | Fc1ccc2cnc(-c3ccccc3)cc2c1 | 5.85%
27 | C=C1CCN([C@@H](Cc2ccccc2)C(=O)N2CCOCC2)S(=O)(=O)c2ccccc21 | 11.9%
28 | O=C(CC1C(=O)NCCN1C(=O)c1ccc([N+](=O)[O-])cc1)Nc1cccc(Cl)c1 (stereo not drawn) | -5.36%
29 | CCN(C(=O)c1ccc(Br)cc1)c1ccccc1 | 4.1%
30 | O=S(=O)(O)c1cc2onnc2c2ccccc12 | -2.58%
31 | COc1ccc(C(CCN(Cc2ccc(OC)c(OC)c2)C(=O)CCl)c2ccccc2)cc1 (stereo not drawn) | 12.3%
32 | Cc1ccc(S(=O)(=O)N2CCC(Oc3ccc(-n4cnnn4)cc3)CC2)cc1 | 9.39%
33 | CC(C)(CNC(=O)CNC(=O)C1CCCCC1)N1CCOCC1 | -0.69%
34 | CCOC(=O)c1cn(Cc2cccc(C)c2)nn1 | -1.57%
35 | CCCn1c(SCC(=O)c2ccc3c(c2)OCCO3)nnc1C(C)C | 9.18%
36 | O=S(=O)(Nc1ccc2[nH]ncc2c1)c1ccccc1Cl | 5.56%
37 | O=C(CSc1nc2cc3c(cc2c(=O)n1CCC1=CCCCC1)OCO3)NCc1ccco1 | -0.243%
38 | COc1ccc(-n2nc(C(=O)NCC(=O)Nc3cccc(C)n3)c3ccccc3c2=O)cc1 | 15.2%
39 | CCCC(C)C(=O)OCC(=O)Nc1c(Br)cc(C)cc1Br (stereo not drawn) | 0.888%
40 | Cc1cccc(OP(=O)(Oc2cccc(C)c2)OC(c2ccccc2)C(F)(F)F)c1 (stereo not drawn) | 60.4% (active)

Row | Compound | activity
41 | CC1CN(/C=C/C(=O)C(F)(F)F)CC(C)O1 (stereo not drawn) | 5.75%
42 | CCN(CC)P(=O)(Oc1cccc(C)c1)N(CC)CC | 2.59%
43 | O=c1c2ccccc2ncn1CCCCOc1ccccc1F | 5.21%
44 | CCCCCN(C(=O)CCC(=O)OCCOc1ccc(OC)cc1)c1c(N)n(CCCC)c(=O)[nH]c1=O | 20.2%
45 | COc1ccc(CNCCCNCc2ccc(OC)c(OC)c2)cc1OC | 2.69%
46 | Cc1ccc(CNC(=O)CCS(=O)(=O)c2ccc3c(c2)CC(C)N3C(=O)C2CC2)o1 (stereo not drawn) | 7.23%
47 | COc1ccc(CN(C)C(=O)CC(c2ccccc2)c2ccccc2)cc1 | 51.6% (active)
48 | CC(C)C(NC(=O)OCc1ccccc1)C(=O)OCC(=O)N1C(C)CCCC1C (stereo not drawn) | 15.6%
49 | Cc1cc(C)c(C2C3=C(Nc4c2c(C)nn4-c2ccccn2)c2ccccc2C3=O)c(C)c1 (stereo not drawn) | 0.572%
50 | Cc1ccc2nc(-c3ccc(SCC(=O)Nc4cc(C)on4)nc3)[nH]c2c1 | 1.96%
51 | O=C(/C=C/c1cnc2ccccc2n1)NC1CCCCCC1 | 7.03%
52 | CC(OC(=O)c1ccccc1OCc1ccc(Cl)cc1)C(N)=O (stereo not drawn) | 4.36%
53 | CN(C(=O)CSc1nnc(C2CC2)n1C)C1CCCc2ccccc21 (stereo not drawn) | 9.61%
54 | CC(C(=O)NC1CCCCC1)N1C(=O)c2cccc3cccc1c23 (stereo not drawn) | 10.7%
55 | Cc1cc(C)nc(/N=C2\NC(=O)CC(C(=O)O)N2c2ccc(Cl)cc2Cl)n1 (stereo not drawn) | -1.83%
56 | CC(C)(C)N(Cc1ccccc1)C(=O)COC(=O)CCc1c[nH]c2ccccc12 | 1.59%
57 | COC(=O)Nc1ccc(S(=O)(=O)N2CCN(CCN3C(=O)C4C5C=CC(C5)C4C3=O)CC2)cc1 (stereo not drawn) | 0.176%
58 | N/C(=N\OC(=O)CCn1cccc(C(F)(F)F)c1=O)c1ccc(OC(F)(F)F)cc1 | 0.341%
